Each structure is given as a SMILES string.

The target in experiment [1] is T1, Serine/threonine-protein kinase Nek9 (Homo sapiens) (UniProt Q8TD19).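 Note: each value is a mean percent inhibition of NEK9.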
T1 sequence (whole entry): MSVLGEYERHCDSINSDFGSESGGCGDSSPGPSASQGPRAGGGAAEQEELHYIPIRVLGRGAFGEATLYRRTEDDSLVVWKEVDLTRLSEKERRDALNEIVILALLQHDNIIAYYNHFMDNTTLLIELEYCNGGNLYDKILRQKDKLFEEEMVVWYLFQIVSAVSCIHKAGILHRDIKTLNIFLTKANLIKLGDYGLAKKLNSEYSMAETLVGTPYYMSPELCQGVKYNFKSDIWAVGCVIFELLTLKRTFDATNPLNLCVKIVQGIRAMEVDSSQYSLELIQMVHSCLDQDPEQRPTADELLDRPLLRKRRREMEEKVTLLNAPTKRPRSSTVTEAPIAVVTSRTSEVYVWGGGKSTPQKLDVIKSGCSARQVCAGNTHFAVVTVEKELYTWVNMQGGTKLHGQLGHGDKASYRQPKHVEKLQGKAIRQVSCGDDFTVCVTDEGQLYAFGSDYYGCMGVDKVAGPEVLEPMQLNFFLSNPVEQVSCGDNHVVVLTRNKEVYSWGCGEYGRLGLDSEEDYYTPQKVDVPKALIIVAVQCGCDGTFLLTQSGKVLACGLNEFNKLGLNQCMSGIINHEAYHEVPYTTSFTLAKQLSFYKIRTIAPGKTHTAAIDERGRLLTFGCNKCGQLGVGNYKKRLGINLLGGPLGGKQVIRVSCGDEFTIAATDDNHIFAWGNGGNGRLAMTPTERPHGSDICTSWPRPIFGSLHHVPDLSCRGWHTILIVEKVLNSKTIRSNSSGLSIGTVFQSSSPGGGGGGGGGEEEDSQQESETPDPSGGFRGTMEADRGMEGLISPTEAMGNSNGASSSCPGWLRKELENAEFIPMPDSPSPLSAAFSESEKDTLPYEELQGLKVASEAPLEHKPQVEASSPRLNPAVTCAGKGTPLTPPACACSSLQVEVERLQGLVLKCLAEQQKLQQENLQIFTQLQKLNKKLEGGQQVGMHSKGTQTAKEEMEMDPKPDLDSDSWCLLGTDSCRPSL
Conditions: at 1 µM.

Experiment [2] concerns the target Serine/threonine-protein kinase PLK1 (Homo sapiens) (UniProt P53350). Conditions: at 0.1 µM.
For experiment [3] the target is unchanged. The following applies: at 1 µM.
Experiment [4] has as its target T2, Dual specificity protein kinase TTK (Homo sapiens) (UniProt P33981).
T2 sequence (whole entry): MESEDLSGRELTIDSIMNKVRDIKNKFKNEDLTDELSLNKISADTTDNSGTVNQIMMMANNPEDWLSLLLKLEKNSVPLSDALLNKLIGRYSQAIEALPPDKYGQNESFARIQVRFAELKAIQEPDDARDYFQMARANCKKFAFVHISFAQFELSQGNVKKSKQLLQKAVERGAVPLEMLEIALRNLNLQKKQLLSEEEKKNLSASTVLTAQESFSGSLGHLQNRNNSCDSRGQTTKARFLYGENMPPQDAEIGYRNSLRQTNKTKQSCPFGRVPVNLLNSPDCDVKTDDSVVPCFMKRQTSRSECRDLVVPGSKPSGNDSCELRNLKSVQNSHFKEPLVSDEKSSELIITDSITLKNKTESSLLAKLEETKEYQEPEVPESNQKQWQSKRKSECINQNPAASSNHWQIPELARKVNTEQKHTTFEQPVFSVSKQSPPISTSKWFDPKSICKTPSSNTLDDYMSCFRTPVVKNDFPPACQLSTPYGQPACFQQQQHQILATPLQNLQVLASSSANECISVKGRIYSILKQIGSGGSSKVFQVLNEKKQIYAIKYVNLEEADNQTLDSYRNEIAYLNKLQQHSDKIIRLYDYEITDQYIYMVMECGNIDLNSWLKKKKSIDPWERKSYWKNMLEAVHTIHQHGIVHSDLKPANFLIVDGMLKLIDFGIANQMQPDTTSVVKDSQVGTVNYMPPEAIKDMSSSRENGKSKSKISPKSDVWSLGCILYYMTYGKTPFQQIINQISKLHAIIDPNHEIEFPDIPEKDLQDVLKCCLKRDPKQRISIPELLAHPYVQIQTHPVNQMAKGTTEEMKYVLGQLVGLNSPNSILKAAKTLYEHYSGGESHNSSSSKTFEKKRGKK
Conditions: at 0.1 µM.

Experiment [5] deals with T3, Receptor-type tyrosine-protein kinase FLT3 (Homo sapiens), P36888 [D835Y].
T3 sequence (whole entry): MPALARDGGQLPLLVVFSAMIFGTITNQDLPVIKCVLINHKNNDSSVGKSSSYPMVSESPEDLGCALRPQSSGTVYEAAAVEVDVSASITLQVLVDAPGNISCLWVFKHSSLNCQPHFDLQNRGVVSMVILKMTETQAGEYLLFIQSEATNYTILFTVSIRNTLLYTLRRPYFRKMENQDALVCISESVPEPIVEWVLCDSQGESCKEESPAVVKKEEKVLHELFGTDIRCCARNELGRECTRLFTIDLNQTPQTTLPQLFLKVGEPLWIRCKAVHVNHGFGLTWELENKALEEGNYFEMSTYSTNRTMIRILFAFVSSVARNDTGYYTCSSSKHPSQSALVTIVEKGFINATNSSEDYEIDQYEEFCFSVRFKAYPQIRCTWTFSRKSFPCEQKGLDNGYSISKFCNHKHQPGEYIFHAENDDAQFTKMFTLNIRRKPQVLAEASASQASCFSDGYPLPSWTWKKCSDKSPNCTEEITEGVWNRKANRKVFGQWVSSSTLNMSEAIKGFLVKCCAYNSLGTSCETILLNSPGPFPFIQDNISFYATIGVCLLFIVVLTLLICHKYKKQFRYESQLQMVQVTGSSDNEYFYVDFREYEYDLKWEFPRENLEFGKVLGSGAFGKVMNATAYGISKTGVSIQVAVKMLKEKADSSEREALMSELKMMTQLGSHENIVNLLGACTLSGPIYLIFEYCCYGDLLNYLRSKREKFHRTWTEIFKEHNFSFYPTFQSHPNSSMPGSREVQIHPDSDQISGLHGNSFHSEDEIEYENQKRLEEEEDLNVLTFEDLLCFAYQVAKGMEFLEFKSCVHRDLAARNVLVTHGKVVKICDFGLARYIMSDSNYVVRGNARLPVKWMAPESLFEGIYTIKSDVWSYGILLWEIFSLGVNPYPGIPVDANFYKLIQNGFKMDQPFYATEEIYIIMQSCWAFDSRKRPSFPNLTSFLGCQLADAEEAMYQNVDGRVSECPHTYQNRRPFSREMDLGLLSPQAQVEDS
Conditions: at 1 µM.

Experiment [6] concerns the target Vascular endothelial growth factor receptor 3 (Homo sapiens) (UniProt P35916). The following applies: at 0.1 µM.
Experiment [7] shares this target. Conditions: at 1 µM.
In experiment [8] the target is Macrophage colony-stimulating factor 1 receptor (Homo sapiens) (UniProt P07333). The following applies: at 0.1 µM.
Experiment [9] shares this target. Conditions: at 1 µM.
For experiment [10], the target named is Tyrosine-protein kinase Fyn (Homo sapiens) (UniProt P06241). Conditions: at 0.1 µM.
For experiment [11] the target is unchanged. Conditions: at 1 µM.
In experiment [12] the target is Tyrosine-protein kinase HCK (Homo sapiens) (UniProt P08631). The following applies: at 0.1 µM.
Experiment [13] has the same target. The following applies: at 1 µM.
The target of experiment [14] is Insulin-like growth factor 1 receptor (Homo sapiens) (UniProt P08069). The following applies: at 0.1 µM.
For experiment [15] the target is unchanged. Conditions: at 1 µM.
The target of experiment [16] is Insulin receptor (Homo sapiens) (UniProt P06213). Conditions: at 0.1 µM.
The target is the same in experiment [17]. The following applies: at 1 µM.
Experiment [18] addresses Insulin receptor-related protein (Homo sapiens) (UniProt P14616). The following applies: at 0.1 µM.
Experiment [19] shares this target. The following applies: at 1 µM.
The target in experiment [20] is T4, Tyrosine-protein kinase ITK/TSK (Homo sapiens) (UniProt Q08881).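 Note: mean percent inhibition of ITK from the GSK PKIS screen.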
T4 sequence (whole entry): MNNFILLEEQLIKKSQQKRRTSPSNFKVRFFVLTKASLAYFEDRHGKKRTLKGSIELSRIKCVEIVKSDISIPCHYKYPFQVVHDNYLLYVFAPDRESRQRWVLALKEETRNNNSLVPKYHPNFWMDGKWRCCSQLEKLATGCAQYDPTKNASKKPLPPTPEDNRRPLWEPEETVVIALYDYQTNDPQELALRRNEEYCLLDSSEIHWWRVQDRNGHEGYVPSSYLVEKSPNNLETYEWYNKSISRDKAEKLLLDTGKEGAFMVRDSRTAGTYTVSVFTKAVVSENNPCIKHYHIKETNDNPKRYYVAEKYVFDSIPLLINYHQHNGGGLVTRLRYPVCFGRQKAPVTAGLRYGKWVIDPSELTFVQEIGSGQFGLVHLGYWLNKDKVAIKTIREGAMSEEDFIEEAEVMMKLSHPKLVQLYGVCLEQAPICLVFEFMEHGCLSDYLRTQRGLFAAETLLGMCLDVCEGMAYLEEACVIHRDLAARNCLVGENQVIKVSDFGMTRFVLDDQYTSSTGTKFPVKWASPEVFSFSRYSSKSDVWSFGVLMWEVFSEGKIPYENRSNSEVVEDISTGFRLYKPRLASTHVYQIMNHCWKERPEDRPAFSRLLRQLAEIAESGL
The following applies: at 0.1 µM.

Macrophage colony-stimulating factor 1 receptor (Homo sapiens), sequence (P07333 whole entry): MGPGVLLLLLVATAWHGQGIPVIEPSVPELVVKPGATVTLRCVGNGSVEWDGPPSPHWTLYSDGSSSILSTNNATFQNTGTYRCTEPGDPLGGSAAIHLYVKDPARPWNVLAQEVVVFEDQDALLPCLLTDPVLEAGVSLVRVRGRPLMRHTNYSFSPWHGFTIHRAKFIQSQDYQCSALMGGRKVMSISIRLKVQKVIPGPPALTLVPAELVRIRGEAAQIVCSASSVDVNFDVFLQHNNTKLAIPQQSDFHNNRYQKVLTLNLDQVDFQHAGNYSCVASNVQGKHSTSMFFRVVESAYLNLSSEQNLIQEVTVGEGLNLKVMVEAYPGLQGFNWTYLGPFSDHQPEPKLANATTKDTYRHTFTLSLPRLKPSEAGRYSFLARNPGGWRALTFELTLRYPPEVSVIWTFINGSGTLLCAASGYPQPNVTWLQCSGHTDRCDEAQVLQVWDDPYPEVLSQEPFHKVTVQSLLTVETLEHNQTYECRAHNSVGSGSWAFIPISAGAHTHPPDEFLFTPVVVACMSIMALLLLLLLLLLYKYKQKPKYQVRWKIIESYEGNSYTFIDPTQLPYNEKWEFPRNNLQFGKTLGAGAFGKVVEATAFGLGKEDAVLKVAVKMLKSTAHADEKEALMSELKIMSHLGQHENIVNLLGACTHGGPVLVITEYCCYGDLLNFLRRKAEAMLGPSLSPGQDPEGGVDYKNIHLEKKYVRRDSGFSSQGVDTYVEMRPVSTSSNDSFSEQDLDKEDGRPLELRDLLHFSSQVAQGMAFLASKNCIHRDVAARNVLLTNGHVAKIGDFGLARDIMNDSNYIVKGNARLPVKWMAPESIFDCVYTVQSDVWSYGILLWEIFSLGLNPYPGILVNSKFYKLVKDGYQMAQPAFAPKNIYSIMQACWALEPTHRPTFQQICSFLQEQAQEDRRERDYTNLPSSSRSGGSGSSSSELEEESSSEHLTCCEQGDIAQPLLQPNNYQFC
Insulin-like growth factor 1 receptor (Homo sapiens), sequence (P08069 31-736 limits assumed): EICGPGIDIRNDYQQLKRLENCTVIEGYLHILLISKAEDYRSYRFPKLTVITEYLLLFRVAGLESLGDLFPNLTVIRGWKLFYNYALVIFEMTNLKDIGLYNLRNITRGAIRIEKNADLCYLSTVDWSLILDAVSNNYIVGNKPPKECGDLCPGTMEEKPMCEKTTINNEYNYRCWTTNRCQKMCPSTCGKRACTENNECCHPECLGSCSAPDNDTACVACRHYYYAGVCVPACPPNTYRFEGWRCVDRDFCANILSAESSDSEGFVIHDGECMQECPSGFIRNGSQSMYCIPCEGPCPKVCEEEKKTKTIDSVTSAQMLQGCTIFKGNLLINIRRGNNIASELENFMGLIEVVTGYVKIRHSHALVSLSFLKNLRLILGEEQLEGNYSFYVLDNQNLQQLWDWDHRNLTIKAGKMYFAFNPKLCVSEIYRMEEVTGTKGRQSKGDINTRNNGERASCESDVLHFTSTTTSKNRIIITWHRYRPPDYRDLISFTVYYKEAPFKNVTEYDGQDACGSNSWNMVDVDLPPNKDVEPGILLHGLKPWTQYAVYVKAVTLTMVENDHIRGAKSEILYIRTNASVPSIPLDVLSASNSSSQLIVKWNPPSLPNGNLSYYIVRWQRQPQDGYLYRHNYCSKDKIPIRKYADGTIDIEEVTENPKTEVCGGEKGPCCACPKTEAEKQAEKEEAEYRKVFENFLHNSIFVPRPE
Insulin-like growth factor 1 receptor (Homo sapiens), sequence (P08069 741-1367 limits assumed): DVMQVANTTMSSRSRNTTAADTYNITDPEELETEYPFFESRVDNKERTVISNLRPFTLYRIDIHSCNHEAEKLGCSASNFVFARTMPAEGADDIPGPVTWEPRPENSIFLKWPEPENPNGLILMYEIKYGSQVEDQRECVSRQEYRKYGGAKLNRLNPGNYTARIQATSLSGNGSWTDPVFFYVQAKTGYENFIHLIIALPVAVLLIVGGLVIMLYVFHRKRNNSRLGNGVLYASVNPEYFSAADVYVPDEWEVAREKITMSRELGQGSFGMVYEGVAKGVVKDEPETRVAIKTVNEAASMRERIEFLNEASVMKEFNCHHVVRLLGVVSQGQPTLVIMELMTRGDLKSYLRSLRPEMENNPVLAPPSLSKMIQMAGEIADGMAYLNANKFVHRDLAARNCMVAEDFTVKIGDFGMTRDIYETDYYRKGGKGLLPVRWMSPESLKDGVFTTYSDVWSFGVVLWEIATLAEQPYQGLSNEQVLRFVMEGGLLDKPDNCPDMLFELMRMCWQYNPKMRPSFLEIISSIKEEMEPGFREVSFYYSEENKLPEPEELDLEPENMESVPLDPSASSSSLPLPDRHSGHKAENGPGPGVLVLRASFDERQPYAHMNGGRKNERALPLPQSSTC
Vascular endothelial growth factor receptor 3 (Homo sapiens), sequence (P35916 whole entry): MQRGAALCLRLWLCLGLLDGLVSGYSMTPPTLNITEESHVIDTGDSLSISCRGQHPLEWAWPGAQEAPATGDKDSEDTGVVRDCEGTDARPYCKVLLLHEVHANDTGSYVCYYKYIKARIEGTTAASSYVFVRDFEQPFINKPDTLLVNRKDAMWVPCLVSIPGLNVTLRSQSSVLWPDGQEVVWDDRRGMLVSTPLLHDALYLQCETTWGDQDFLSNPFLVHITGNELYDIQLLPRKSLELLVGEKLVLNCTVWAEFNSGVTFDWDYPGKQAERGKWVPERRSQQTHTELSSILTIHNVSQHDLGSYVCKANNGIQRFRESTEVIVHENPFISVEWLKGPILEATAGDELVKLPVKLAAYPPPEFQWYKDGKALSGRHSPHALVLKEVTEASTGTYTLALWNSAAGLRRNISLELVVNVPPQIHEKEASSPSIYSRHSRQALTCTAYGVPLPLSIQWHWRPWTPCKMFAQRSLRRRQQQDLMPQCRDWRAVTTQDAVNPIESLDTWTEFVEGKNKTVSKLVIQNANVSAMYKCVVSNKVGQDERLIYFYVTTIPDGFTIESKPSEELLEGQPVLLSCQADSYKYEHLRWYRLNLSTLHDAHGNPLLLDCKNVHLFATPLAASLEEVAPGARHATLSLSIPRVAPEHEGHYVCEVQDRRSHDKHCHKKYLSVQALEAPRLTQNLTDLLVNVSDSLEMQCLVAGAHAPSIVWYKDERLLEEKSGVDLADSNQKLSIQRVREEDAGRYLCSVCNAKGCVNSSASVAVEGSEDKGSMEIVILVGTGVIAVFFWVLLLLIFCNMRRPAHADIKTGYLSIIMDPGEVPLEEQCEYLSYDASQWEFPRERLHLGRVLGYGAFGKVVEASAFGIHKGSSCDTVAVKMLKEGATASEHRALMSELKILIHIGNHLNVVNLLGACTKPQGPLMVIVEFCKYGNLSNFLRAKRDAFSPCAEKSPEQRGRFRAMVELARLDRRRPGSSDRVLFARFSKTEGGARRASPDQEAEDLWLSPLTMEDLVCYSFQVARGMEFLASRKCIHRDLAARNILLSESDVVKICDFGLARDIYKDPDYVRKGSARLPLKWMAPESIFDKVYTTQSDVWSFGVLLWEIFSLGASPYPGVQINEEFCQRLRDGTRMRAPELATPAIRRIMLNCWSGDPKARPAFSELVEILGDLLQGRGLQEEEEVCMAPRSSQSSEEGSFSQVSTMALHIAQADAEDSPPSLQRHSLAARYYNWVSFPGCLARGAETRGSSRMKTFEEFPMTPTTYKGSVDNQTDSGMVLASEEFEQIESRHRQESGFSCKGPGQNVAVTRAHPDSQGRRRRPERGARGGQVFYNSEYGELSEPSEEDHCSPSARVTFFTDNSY
Serine/threonine-protein kinase PLK1 (Homo sapiens), sequence (P53350 whole entry): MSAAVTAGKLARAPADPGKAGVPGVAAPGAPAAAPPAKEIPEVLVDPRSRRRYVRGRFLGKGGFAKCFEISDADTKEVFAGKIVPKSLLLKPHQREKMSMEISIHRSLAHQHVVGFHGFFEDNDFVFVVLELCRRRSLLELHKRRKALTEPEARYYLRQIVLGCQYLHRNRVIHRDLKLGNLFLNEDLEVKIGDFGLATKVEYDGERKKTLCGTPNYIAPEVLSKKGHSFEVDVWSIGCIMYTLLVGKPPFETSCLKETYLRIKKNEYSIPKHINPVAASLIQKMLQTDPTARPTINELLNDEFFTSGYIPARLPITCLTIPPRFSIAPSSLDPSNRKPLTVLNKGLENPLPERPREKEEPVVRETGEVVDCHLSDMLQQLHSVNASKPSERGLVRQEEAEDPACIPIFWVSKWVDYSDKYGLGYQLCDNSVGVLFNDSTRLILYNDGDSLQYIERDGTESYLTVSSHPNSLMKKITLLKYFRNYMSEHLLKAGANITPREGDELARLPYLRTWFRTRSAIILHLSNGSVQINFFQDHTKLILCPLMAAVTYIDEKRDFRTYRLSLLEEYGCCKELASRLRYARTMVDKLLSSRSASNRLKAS
Tyrosine-protein kinase Fyn (Homo sapiens), sequence (P06241 2-537 limits assumed): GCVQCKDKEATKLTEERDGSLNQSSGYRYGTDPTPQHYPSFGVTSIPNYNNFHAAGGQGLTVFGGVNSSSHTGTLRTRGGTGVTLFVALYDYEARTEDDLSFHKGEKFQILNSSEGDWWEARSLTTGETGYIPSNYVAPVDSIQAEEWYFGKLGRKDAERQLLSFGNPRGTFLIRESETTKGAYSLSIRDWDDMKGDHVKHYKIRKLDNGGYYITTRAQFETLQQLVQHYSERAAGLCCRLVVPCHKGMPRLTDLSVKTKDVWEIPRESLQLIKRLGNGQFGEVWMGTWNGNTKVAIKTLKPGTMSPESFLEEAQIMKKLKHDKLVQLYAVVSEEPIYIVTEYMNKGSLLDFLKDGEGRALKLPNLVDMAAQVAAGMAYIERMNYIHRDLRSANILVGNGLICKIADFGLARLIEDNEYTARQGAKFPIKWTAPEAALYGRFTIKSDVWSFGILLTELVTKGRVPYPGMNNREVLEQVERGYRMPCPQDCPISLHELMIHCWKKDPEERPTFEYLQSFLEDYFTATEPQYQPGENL

As a reminder, the inhibition is the change of the read-out against control, counted positive when it falls. On to `NS(=O)(=O)c1ccc(NC=C2C(=O)Nc3ccc4ncsc4c32)cc1`, for which the inhibition in [1] came to 32%; in experiment [2], 4.42%; in experiment [3], 6.99%; in experiment [4] it was 52.1%; in experiment [5] it was 87.5%; in [6], 63.9%. In addition, the inhibition in experiment [7] turned out to be 102%; in experiment [8], 47.5%; in [9], 85.5%; in experiment [10] it was 5.49%; in experiment [11] it was 26.5%; in experiment [12] it was 12.2%. The inhibition in [13] amounted to 43.8%; in experiment [14], 12.2%; in [15], 26.7%; in experiment [16] it was 6.96%; in [17] it was 29.7%; in [18] it was 3.96%. Moreover, the inhibition came to 6.03% in experiment [19] and 2.7% in [20].
As to `COc1cc2ncn(-c3cc(OCc4ccccc4S(C)(=O)=O)c(C#N)s3)c2cc1OC`, the inhibition was 1.96% in experiment [1]; 10% in experiment [2]; 47.5% in [3]; 5.84% in experiment [4]; 23.9% in experiment [5]; 26.8% in experiment [6]. In addition, the inhibition in [7] was 73.4%; in experiment [8], 6.26%; in experiment [9], 33.2%; in experiment [10], 30.9%; in experiment [11], 76.8%; in [12], 16.2%. The inhibition came to 61.8% in [13]; 4.3% in experiment [14]; 5.83% in [15]; 5.14% in experiment [16]; 5.1% in experiment [17]; 3.69% in [18]. Also, the inhibition was 3.13% in experiment [19] and 2.84% in experiment [20].
As for `Cc1cc(Cl)cc2c1NC(=O)C2=NNc1ccc(S(N)(=O)=O)cc1`, the inhibition in [1] is 10.9%; in experiment [2], 6.15%; in [3], 2.07%; in experiment [4], 4.88%; in experiment [5], -4.47%; in [6], 1.38%. In addition, the inhibition in experiment [7] was 1.06%; in [8] it was -2.64%; in experiment [9], 8.32%; in experiment [10] it was 0.94%; in experiment [11], 3.01%; in [12], 2.49%. Also, the inhibition in experiment [13] was 4.3%; in experiment [14], 2.32%; in experiment [15], 0.19%; in experiment [16], 2.78%; in experiment [17] it was 4.18%; in [18], -0.92%. The figures for the inhibition in [19] and in [20] were 1.47% and 1.14%, respectively.
Take `COc1cc(Nc2nccc(-c3cnn4ncccc34)n2)cc(OC)c1`: the inhibition was 69.9% in experiment [1]; 6.63% in experiment [2]; 36.9% in experiment [3]; 7.15% in experiment [4]; 77.3% in experiment [5]; 10.4% in [6]. Besides, the inhibition worked out at 45.4% in experiment [7]; 68.2% in experiment [8]; 94.2% in [9]; 7.87% in experiment [10]; 40.3% in [11]; 5.71% in [12]. In addition, the inhibition in experiment [13] came to 32.8%; in experiment [14] it was 13.8%; in experiment [15], 65.4%; in [16], 12.3%; in experiment [17] it was 70%; in [18], 3.56%. The inhibition was found to be 22.1% in experiment [19] and 0.74% in [20].

The values are drawn from ChEMBL document CHEMBL1961873, “Compounds: GSK PKIS; Assays: Nanosyn kinase panel” (2012).
